The experiment addresses HLA-C*04:01. The experiment is described as follows: thermal melting temperature (Tm) of peptide-HLA complex; higher = more thermostable pHLA complex. In a few lines: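 Values come from C1R-A*02:01 or C1R-B*07:02 lysates (5 × 10^7 cell equivalents per replicate, triplicate), heated for 10 min between 37 and 73 °C and immunoprecipitated overnight at 4 °C with W6/32–protein A sepharose. The acid-eluted peptides were quantified by DIA-MS with iRT normalisation and outlier correction, and each peak area was reported as median fold-change versus 37 °C. The reported Tm is the transition midpoint from a least-squares logistic sigmoid fit. An R^2 above 0.85 was required for each fit.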

Sequence KYDPNVYSI showed a thermal melting temperature (C1R-A*02:01) of 50.6 °C and a thermal melting temperature (C1R-B*07:02) of 55.2 °C.
The corresponding values for HFDDFVTNL are 58.7 °C and 58 °C.
The like results for AFDEAIAEL were, in that order, 58.4 °C and 62.7 °C.
The corresponding values for SYMEVPTYL are 54.8 °C and 61 °C.
As to TFDPVTKVL, the thermal melting temperature runs as follows: (C1R-A*02:01) 51.4 °C; (C1R-B*07:02) 51.5 °C.
On to LFDKSINEF, for which the thermal melting temperature runs as follows: (C1R-A*02:01) 56.3 °C; (C1R-B*07:02) 57.2 °C.
The like results for AYDDKIYYF were, in that order, 56.1 °C and 55.7 °C.
On to LYDVPANSM, for which the thermal melting temperature was 51.1 °C (C1R-A*02:01) and 57.6 °C (C1R-B*07:02).
Regarding VWDVIGRSL, the thermal melting temperature is 53.5 °C (C1R-A*02:01) and 51.9 °C (C1R-B*07:02).
On to IWEPLAVKL, for which the thermal melting temperature was 47.3 °C (C1R-A*02:01) and 47.2 °C (C1R-B*07:02).
The corresponding values for ILDPHVVLL are 54.8 °C and 57.6 °C.
Take VYDLLKTNL: the thermal melting temperature amounted to 59 °C (C1R-A*02:01) and 58.3 °C (C1R-B*07:02).
Take FTDEESRVF: the thermal melting temperature (C1R-A*02:01) was 48.1 °C and the thermal melting temperature (C1R-B*07:02) stood at 46.7 °C.
As for KADGVPVYL, the thermal melting temperature was 56.5 °C (C1R-A*02:01) and 57.1 °C (C1R-B*07:02).
Regarding HWDPQEVTL, the thermal melting temperature was found to be 58.9 °C (C1R-A*02:01) and 57.7 °C (C1R-B*07:02).
The corresponding values for TFDDIVHSF are 54.2 °C and 55.3 °C.
As for KFDDGAVFL, the thermal melting temperature reads like this: (C1R-A*02:01) 60.9 °C; (C1R-B*07:02) 60.4 °C.
The corresponding values for VFHVQQTEM are 53.8 °C and 54.5 °C.
The corresponding values for FNDTFVHV are 49.3 °C and 48.5 °C.
The like results for SYDHVELTF were, in that order, 51.3 °C and 51.9 °C.
As to RFDSDVGEF, the thermal melting temperature (C1R-A*02:01) stood at 54.9 °C and the thermal melting temperature (C1R-B*07:02) came out at 54.5 °C.
The corresponding values for SFDVSQKF are 49 °C and 49.7 °C.
In the case of SFDSTVRL, the thermal melting temperature by setting is: (C1R-A*02:01) 52.9 °C; (C1R-B*07:02) 54.6 °C.
The like results for FYPPDPAQL were, in that order, 49.5 °C and 51.5 °C.
The corresponding values for IWDVSVNSV are 50.8 °C and 58.7 °C.
The like results for FYDPDVGNF were, in that order, 50.9 °C and 51.2 °C.
As to IYDKFIAQL, the thermal melting temperature (C1R-A*02:01) stood at 52.5 °C and the thermal melting temperature (C1R-B*07:02) came out at 54.5 °C.
The corresponding values for NYDFGPIHM are 54.2 °C and 55.8 °C.
The corresponding values for TFDVAPSRL are 52.3 °C and 52.4 °C.
In the case of YYEEQHPEL, the thermal melting temperature by setting is: (C1R-A*02:01) 48.6 °C; (C1R-B*07:02) 47 °C.
The corresponding values for VYDIAAKF are 56.9 °C and 57.6 °C.
The corresponding values for TFDASRTTF are 53.4 °C and 53.5 °C.
The like results for AFDVHLNAF were, in that order, 55.5 °C and 55.9 °C.
Take IFDSKVTEI: the thermal melting temperature (C1R-A*02:01) is 55.4 °C and the thermal melting temperature (C1R-B*07:02) is 54.8 °C.
NYDEALRLL: the thermal melting temperature was determined as 54 °C (C1R-A*02:01) and 53 °C (C1R-B*07:02).
The corresponding values for FFDEESYSL are 45 °C and 43.7 °C.
Turning to MLDPLEVHL, the thermal melting temperature came to 47.2 °C (C1R-A*02:01) and 52.5 °C (C1R-B*07:02).
QLDPLVVEL: the thermal melting temperature was 50 °C (C1R-A*02:01) and 46.9 °C (C1R-B*07:02).
The like results for VADPYVVIM were, in that order, 53.4 °C and 54.6 °C.
The like results for LYDPVISKL were, in that order, 56.9 °C and 57.3 °C.
The like results for IYDSVKVYF were, in that order, 56.8 °C and 57 °C.

Source of the values: the supplement of paper PMC7726561.
